Plk1 PBD FP: Plk1 (human) PBD binding inhibition; P53350; Plk1 PBD phosphopeptide binding, fluorescence polarization; inhibition, %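 (tested at about 20 µM)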; 0.13% of 97,000 active; AID 693; in the data active = inhibition above about 34%, passing the limit was not always enough
CYP2C9 inhib: blocks human cytochrome P450 2C9. CYP2C9 Supersomes, luciferin-H conversion, luminescence. inhibition, % at 5 µM. 20% of 96,000 active;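 active = blocking of liver enzyme CYP2C9 beyond about 50% at 5 µM, limit read from the data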
Target sequence (P11712 whole entry, looked up): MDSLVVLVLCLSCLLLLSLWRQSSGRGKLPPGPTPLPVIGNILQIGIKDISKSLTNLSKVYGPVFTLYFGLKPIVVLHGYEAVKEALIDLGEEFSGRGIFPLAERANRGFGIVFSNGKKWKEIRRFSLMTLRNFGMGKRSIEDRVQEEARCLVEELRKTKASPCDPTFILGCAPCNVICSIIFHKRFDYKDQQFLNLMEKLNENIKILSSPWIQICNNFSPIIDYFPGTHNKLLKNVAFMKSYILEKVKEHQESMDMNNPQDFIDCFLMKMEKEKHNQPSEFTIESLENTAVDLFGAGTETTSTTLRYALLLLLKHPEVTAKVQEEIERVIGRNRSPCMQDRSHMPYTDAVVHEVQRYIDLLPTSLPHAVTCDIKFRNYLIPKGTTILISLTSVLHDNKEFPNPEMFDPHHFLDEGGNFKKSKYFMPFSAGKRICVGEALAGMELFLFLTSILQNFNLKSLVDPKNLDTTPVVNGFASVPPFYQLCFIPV
CYP2C19 inh: blocks human cytochrome P450 2C19. 21% of 96,000 active. CYP2C19 Supersomes, luciferin-H EGE luminescence, 30 min. inhibition, % at 5 µM. P33261;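 active = CYP2C19 inhibition above a set limit at 5 µM in the primary screen, cut at about 50% in these data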;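 note: plate controls were negative control wells for no effect and 2.5 mM tranylcypromine positive control for full effect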
CYP2C19 activ: increases human CYP2C19 enzyme activity; P33261; recombinant CYP2C19, luciferin-H EGE luminescence; hits give high values; 0 = fully inhibited enzyme, 1 = untreated enzyme; activation factor at 5 µM; 96,000 tested, under 10 active; AID 1025;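 active = activation factor of at least 2 at 5 µM in the primary screen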;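 note: 0 = wells with 2.5 mM tranylcypromine and 1 = vehicle-only wells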
PLK1 kinase inh: inhibitors of human PLK1 kinase; AID 619; recombinant PLK1 kinase, TR-FRET peptide phosphorylation; inhibition, % at 10 µM; P53350; 0.53% of 97,000 active;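 active = inhibition of 50% or more in the single-concentration screen; inactive = inhibition below 50%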;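 note: 0% = DMSO max control and 100% = H-89 dihydrochloride min control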
CYP2C9 act: increases human cytochrome P450 2C9 activity | activation factor at 5 µM | P11712 | AID 1024 | recombinant CYP2C9, luciferin-H conversion, luminescence; hits give high values; factor 1 = untreated enzyme, 0 = blocked | 1.4% of 96,000 active;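 active = activation factor of 2 or more for CYP2C9 at a 5 µM dose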;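 note: 0 = sulfaphenazole-blocked wells and 1 = vehicle-only wells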
An asterisk follows results filed as active; . = no result given. Shown are actives, neighbours in structure and some others; about 28% of the full set was active somewhere.

SMILES	Plk1 PBD FP	CYP2C9 inhib	CYP2C19 inh	CYP2C19 activ	PLK1 kinase inh	CYP2C9 act
O=S(=O)(NCc1ccncc1)c1ccc(S(=O)(=O)NCC2CCCO2)cc1 (configuration not stated)	-6.5	88.8*	56.5*	0.4	-9.8	0.1
NC(=O)CCN(Cc1ccccc1)S(=O)(=O)c1ccccc1	-5.9	13.8	47.5	0.5	-2.6	0.9
CC(C)[C@H](NC(=O)OC(C)(C)C)c1nnc(SCC(=O)Nc2ccc(Br)cc2)o1	-2.8	69.8*	48.9	0.5	-1.7	0.3
COc1ccc(-c2nc(-c3ccccc3OC)no2)cc1OC	-20.2	-51.6	61.1*	0.4	-5.1	1.5
Cc1cc2cc(CN(CCCO)S(=O)(=O)c3cccc4nsnc34)c(=O)[nH]c2cc1C	-9.3	92.8*	2.8	1	-6.9	0.1
O=C1Cn2c(nc3ccccc32)N1c1cccc(C(F)(F)F)c1	-11.5	31.0	59.0*	0.4	-9.0	0.7
COc1cccc(C(=O)O/N=C(\N)c2ccc([N+](=O)[O-])cc2)c1	-1.8	-96.2	12.0	0.9	-9.8	2*
COC(=O)c1ccc(C2CC(=O)Nc3cc(OC)c(OC)c(OC)c32)cc1 (configuration not stated)	-4.8	87.9*	93.3*	0.1	-14.6	0.1
O=C(c1cccs1)N1CCN(c2ncccn2)CC1	24.8	22.9	32.7	0.7	-8.8	0.8
Cc1onc(-c2ccccc2Cl)c1C(=O)Nc1ccccc1N1CCOCC1	12.6	68.8*	61.3*	0.4	-8.4	0.3
CN(CC(=O)NCc1cccc(F)c1)C(=O)c1ccco1	-22.2	-6.1	-6.3	1.1	-5.4	1.1
COc1ccc(NC(=O)C(NC(C)=O)C(=O)NCc2ccccc2OC)cc1 (configuration not stated)	17.5	23.0	15.3	0.8	1.9	0.8
O=c1cc(O)n(-c2ccc(Cl)cc2)c(=S)[nH]1	-24.0	42.9	12.5	0.9	-1.8	0.6
O=C(O)C(Cc1ccccc1)n1cnnn1 (configuration not stated)	11.2	2.5	-3.1	1	-9.5	1
CCc1nnc(NC(=O)c2c(C)nn(-c3ccccc3)c2Cl)s1	-0.5	26.1	4.0	1	-4.6	0.7
COC(=O)c1ccccc1NC(=S)NC(=O)c1ccccc1	12.3	25.0	56.1*	0.4	-1.9	0.8
COc1cc(-c2nc3oc4ccccc4c(=O)c3c(=O)n2Cc2ccco2)cc(OC)c1OC	-6.0	17.6	22.3	0.8	-2.2	0.8
COc1ccc(-c2cc3ccccc3oc2=O)cc1NC(=O)c1cccnc1	-15.1	27.3	17.2	0.8	-9.6	0.7
Cc1ccc(Cl)cc1NC1=C/C(=N\S(=O)(=O)c2cccs2)c2ccccc2C1=O	-17.2	92.0*	66.0*	0.3	-2.2	0.1
Cn1ccnc1C(=O)c1cc(=O)c2ccccc2o1	9.0	-6.1	22.5	0.8	-9.1	1.1
COc1ccc(-c2nnc3sc(-c4ccccc4OC)nn23)cc1	.	19.1	-3.9	1	.	0.8
CCOC(=O)N1CCC(Nc2c(NCCCOC)c(=O)c2=O)CC1	-12.6	-7.5	0.5	1	-19.5	1.1
Cn1c(=O)c2c(nc(SCC(=O)O)n2Cc2cccc(C(F)(F)F)c2)n(C)c1=O	-2.5	8.3	-1.5	1	0.3	0.9
Cc1cccc(C(=O)Nc2ccc(C)c(OC(=O)c3cccc(C)c3)c2)c1	-0.3	28.9	9.8	0.9	-0.2	0.7
CCCCOc1ccc(C(=O)Oc2ccc(C)nc2)cc1	4.4	54.9*	20.1	0.8	-2.2	0.5
SMILES	Plk1 PBD FP	CYP2C9 inhib	CYP2C19 inh	CYP2C19 activ	PLK1 kinase inh	CYP2C9 act
O=C(CCN1CCCCC1)Nc1ccc(Br)cc1	-22.1	.	.	.	-10.5	.
CCOc1cc([C@H]2[C@@H]3CCCC[C@]3(O)CCN2CC(=O)NCc2ccco2)ccc1O	1.3	54.1*	56.1*	0.4	-6.8	0.5
CCN(CC)C(=S)SCC(=O)c1ccc(F)cc1	-4.0	-41.3	-5.9	1.1	-3.4	1.4
O=C(CC1Sc2ncnn2C1=O)Nc1ccc(Br)cc1 (configuration not stated)	.	20.1	75.5*	0.2	.	0.8
O=S(=O)(NC1=NCCCCCC1)c1cccs1	1.5	-22.2	15.1	0.8	-4.4	1.2
COCCNC(=O)CCSc1nc(-c2ccc(OC)cc2)cc(C(F)(F)F)n1	-1.5	.	.	.	-8.2	.
O=C(CNCCC1=CCCCC1)Nc1ccccc1N1CCCCC1	2.0	86.4*	92.6*	0.1	-12.6	0.1
CC(Oc1ccc(Cl)cc1Cl)C(=O)NCCCn1ccnc1 (configuration not stated)	-15.9	98.6*	100.4*	0	-24.5	0
c1ccc(Cn2nnnc2C(c2cccs2)N2CCOCC2)cc1 (configuration not stated)	.	4.6	63.0*	0.4	.	1
COc1ccc(NC(=O)C2CCCN(S(=O)(=O)c3cccc4nonc34)C2)cc1 (configuration not stated)	-10.8	12.9	4.3	1	-3.3	0.9
COc1cccc(C(C)NC(=O)Nc2cccc(C(F)(F)F)c2)c1 (configuration not stated)	-0.9	45.6	67.3*	0.3	-4.1	0.5
CN1CCc2nc3sc(C(=O)C45CC6CC(CC(C6)C4)C5)c(N)c3cc2C1	-16.6	29.5	16.7	0.8	-3.2	0.7
CCOc1cc(CNc2ccc(N(C)C)cc2)cc(Br)c1OCC(=O)NC(C)(C)C	-6.5	95.8*	96.0*	0	-7.0	0
Cc1ccnc(NS(=O)(=O)c2ccc(CC(C)C)cc2)c1	-4.2	37.9	71.5*	0.3	-1.0	0.6
CCC(=O)OCC(=O)c1c(N)n(Cc2ccccc2)c(=O)n(C)c1=O	7.6	42.3	66.0*	0.3	-4.1	0.6
COc1cc(OC)c(NC(=O)Cn2cccc2)cc1Cl	-3.8	22.2	38.7	0.6	-5.4	0.8
CN1CCCC1CCNS(=O)(=O)c1ccc(Br)cc1 (configuration not stated)	0.5	.	.	.	-8.0	.
CCN(CC)C(=O)CSCc1cnn(-c2ccccc2)c1-n1cccc1	31.9	38.6	49.6	0.5	-2.4	0.6
Cc1ccc2cc(CN(Cc3ccco3)S(=O)(=O)c3c(C)ccc4nsnc34)c(=O)[nH]c2c1	3.9	88.7*	54.1*	0.5	-9.7	0.1
Nc1nc(SCC(=O)C23CC4CC(CC(C4)C2)C3)n[nH]1	23.8	53.1*	44.8	0.6	-4.1	0.5
COC(=O)c1ccc(N2CCN(S(=O)(=O)c3ccc(Br)cc3)CC2)c([N+](=O)[O-])c1	1.0	38.6	30.3	0.7	-8.7	0.6
CN(c1ccc(C(=O)Nc2ccc3c(c2)OCCO3)cc1)S(C)(=O)=O	-8.7	33.9	38.0	0.6	-10.3	0.7
Cc1ccc(NCc2nnc(SCC(=O)OC3CCCCC3)o2)c(C)c1	5.2	36.0	37.4	0.6	-8.8	0.6
O=C(COc1ccc(S(=O)(=O)N2CCCCC2)cc1)NCc1ccncc1	18.6	92.4*	92.5*	0.1	3.2	0.1

Bioassay records (PubChem)
